Only some compounds are listed: those with a hit (about 1.3% of all), similar ones and a draw of the others.
NR2F2 inh = NR2F2 transcriptional activity inhibitors, primary screen, cell-based, luciferase reporter, HEK293T, luminescence | COUP transcription factor 2 (Homo sapiens), P24468 | HEK293T NGFI-A luciferase reporter | inhibition, % at 8.6 µM | 370,000 compounds, 0.7% hits;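 active means inhibition above a per-plate cutoff, mean inhibition of test wells between control levels plus 3 SD, cut at about 38% in these data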;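 further: cells cotransfected with COUP-TFII expression vector driving the NGFI-A reporter; 0% = median of COUP-TF2 test wells and 100% = reporter-only cells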
Target sequence (P24468 whole entry, looked up): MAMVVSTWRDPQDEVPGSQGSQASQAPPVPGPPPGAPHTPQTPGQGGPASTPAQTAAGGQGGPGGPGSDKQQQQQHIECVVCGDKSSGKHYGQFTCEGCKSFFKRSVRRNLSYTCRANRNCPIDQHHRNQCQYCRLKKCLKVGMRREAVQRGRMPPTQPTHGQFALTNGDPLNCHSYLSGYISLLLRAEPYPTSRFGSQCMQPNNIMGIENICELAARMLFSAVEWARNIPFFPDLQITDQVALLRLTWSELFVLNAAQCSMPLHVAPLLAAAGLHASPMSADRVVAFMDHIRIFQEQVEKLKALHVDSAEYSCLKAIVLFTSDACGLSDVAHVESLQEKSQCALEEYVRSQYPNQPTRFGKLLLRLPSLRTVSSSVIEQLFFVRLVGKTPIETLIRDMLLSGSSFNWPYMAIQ
SRC2 inh = inhibition of GAL4-SRC2 driven luciferase reporter, primary screen, SRC2 inhibitor project, cell-based, luminescence | Nuclear receptor coactivator 2 (Homo sapiens), Q15596 | HEK293 GAL4-SRC2 luciferase reporter | inhibition, % at 9 µM | 370,000 compounds, 0.17% hits;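 active means inhibition above the mean inhibition of all tested compounds plus 3 SD, set per campaign, cut at about 52% in these data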;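 further: 0% = DMSO treated cells and 100% = cells given Gossypol at 36 µM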
NR5A2 inv ag = LRH-1 (NR5A2) inverse agonists, primary screen, cell-based, luminescence, HEK293T, StAR-luciferase reporter; 360,000 compounds, 0.13% hits; LRH-1 transfected, 24 h; inhibition, % at 3.6 µM; AID 602396, 2012;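 active means inhibition above the mean inhibition of all tested compounds plus 3 SD, cut at about 73% in these data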;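 further: 0% = DMSO wells and 100% = reporter-only cells lacking LRH-1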
SRC1 inh = SRC1 coactivator transcriptional activity inhibitors, primary screen, cell-based, luminescence | Nuclear receptor coactivator 1 (Homo sapiens), Q15788 | HEK293 GAL4-SRC1 luciferase reporter | inhibition, % at 3.6 µM | 360,000 compounds, 0.12% hits | AID 588354, 2011;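 active means inhibition above the campaign mean plus 3 SD, with each screening campaign given its own cutoff, cut at about 60% in these data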;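 further: 0% = DMSO treated cells and 100% = gossypol at 36 µM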
NCOA3 inh = SRC3 coactivator transcriptional activity inhibitors, primary screen, cell-based, luminescence; inhibition, % at 3.6 µM; HEK293 GAL4-SRC3 luciferase reporter; AID 588352, 2011; Nuclear receptor coactivator 3 (Homo sapiens), Q9Y6Q9; 360,000 compounds, 0.17% hits;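 active means inhibition above a per-campaign cutoff, the mean of all compounds plus 3 SD, cut at about 60% in these data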;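 further: 0% = DMSO-treated cells and 100% = gossypol-treated cells at 36 µM; higher means less SRC3-driven luciferase light from the GAL4 reporter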
Gli-Sufu block = Gli-Sufu pathway antagonists, primary screen, luciferase luminescence, Sufu-KO-LIGHT cells, uHTS | Sufu-KO-LIGHT fibroblasts, Gli luciferase reporter luminescence | inhibition, % at 5 µM | 340,000 compounds, 0.74% hits | AID 588413, 2011;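 active means inhibition above about 55%, limit read from the data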;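 further: 0% = DMSO-treated cells and 100% = wells with medium but no cells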
VP16 Luc counter = Gal4-VP16 luciferase reporter inhibitors, counter-screen for COUP-TFII antagonist project, cell-based, luminescence, HEK293; shares compounds with NR2F2 inh; inhibition, % at 8.5 µM; 2,500 compounds, 25% hits; AID 687007, 2013; in the data active means inhibition above about 13%
COUP-TFII conf = NR2F2 transcriptional activity inhibitors, confirmation, cell-based, luciferase reporter, HEK293, triplicate. shares compounds with NR2F2 inh. 2,500 compounds, 45% hits. AID 687008, 2013. inhibition, % at 8.5 µM. HEK293 NGFI-A luciferase reporter, luminescence;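 active means mean inhibition over three repeats above a set limit taken from the earlier primary screen, cut at about 38% in these data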;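 further: 100% = cells given the luciferase reporter alone without the COUP-TF2 vector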
* hit, by the source's call; . = no result given.

SMILES	NR2F2 inh	SRC2 inh	NR5A2 inv ag	SRC1 inh	NCOA3 inh	Gli-Sufu block	VP16 Luc counter	COUP-TFII conf
CCOc1ccc(C2=CSC3=NCCN23)cc1	-2	-18	-3	-4	-4	18	.	.
COc1ccc(-n2c(Cc3cccs3)nnc2SCC(=O)Nc2cccc3ccccc23)cc1	-12	1	.	.	.	.	.	.
CC(=O)C1(C(=O)NCc2ccccc2)CC(c2ccccc2C(F)(F)F)=NO1 (stereo unspecified)	-17	1	.	.	.	.	.	.
CC(C(=O)c1ccc(-c2ccccc2)cc1)[n+]1ccccc1 (stereo unspecified)	16	-7	18	17	45	46	.	.
O=C(Nc1ccc(N2CCN(C(=O)c3ccccc3)CC2)c(Cl)c1)c1ccc(Br)o1	40*	-14	12	-1	-13	9	4	20
COc1cc(-c2coc3c(C(=O)NCc4ccc(OC)c(OC)c4)cccc23)ccc1O	67*	-8	38	-5	-1	.	0	63*
Cc1ccc(NC(=O)C2CCCN(c3nnc(-n4cccc4)s3)C2)cc1C (stereo unspecified)	9	-1	.	.	.	.	.	.
COc1ccc(NC(=O)C2Cc3c(-c4ccccc4Oc4ccccc4)ccnc3O2)cc1OC (stereo unspecified)	64*	24	9	16	13	.	-2	35
Nn1c(SCC(=O)Nc2cccc3ccccc23)nnc1-c1n[nH]c2c1CCC2	8	-2	.	.	.	.	.	.
CCOC(=O)c1cnc(-n2nc(C)cc2C)nc1NC1CCCC1	44*	22	44	3	23	18	7	56*
CC(=O)Nc1ccc(OCC(=O)Nc2ccc(Cl)c(S(=O)(=O)N3CCOCC3)c2)cc1	65*	34	35	26	28	.	7	44*
COc1cc(C2CC(=O)c3c([nH]c(C(=O)OCCOC(C)C)c3C)C2)cc(OC)c1OC (stereo unspecified)	76*	23	42	21	28	36	0	35
O=C(COc1ccc2ccccc2c1)Nc1ccncc1	47*	-25	9	-20	3	4	-24	8
Cc1ccc(-n2c(-c3ccccc3)c[n+]3c2CCc2ccccc2-3)c(C)c1	64*	12	68	38	71*	87*	17*	57*
O=C(CNc1ccccc1F)Nc1cc(S(=O)(=O)N2CCCCC2)ccc1Cl	-39	12	-15	-6	10	-5	.	.
COc1cccc(OCC(O)CN2CCC(CN3C(=O)c4cccc5cccc(c45)C3=O)CC2)c1 (stereo unspecified)	28	-25	-1	-11	11	8	.	.
Cc1cc(NC(=O)COc2cc(F)cc(F)c2)n(-c2ccccc2)n1	-11	14	.	.	.	.	.	.
CCCCOc1ccc(C(=O)NC2CCCCN(Cc3ccc(C)cc3)C2=O)cc1 (stereo unspecified)	40*	19	.	.	.	.	-12	25
CC(C)CSc1nnc(-c2ccco2)n1C	-19	-20	.	.	.	.	.	.
CCN(C[C@H]1[C@@H](c2ccc(C3=CCCC3)cc2)[C@H](CO)N1Cc1ccccn1)S(=O)(=O)c1ccccc1[N+](=O)[O-]	-2	0	.	.	.	.	.	.
CN(CCNC(=O)c1cc2c(=O)n(C)c3ccccc3c2n1C)Cc1ccccc1	-4	-2	-15	3	6	2	.	.
C=CC[n+]1c(-c2ccc(C)cc2)csc1Nc1ccc(NC(C)=O)cc1	52*	84*	38	26	37	44	83*	81*
CCN(CC)S(=O)(=O)c1ccc(/C=C/C(=O)O)cc1	3	23	0	1	3	3	.	.
Cc1ccc(NS(=O)(=O)c2ccc(C(=O)NC3CCN(Cc4ccccc4)CC3)cc2)cc1	64*	-1	38	31	21	15	1	49*
CC(C)n1cnc2c(Nc3cccc(Cl)c3)nc(NCCCO)nc21	19	-41	11	-45	-16	5	.	.
SMILES	NR2F2 inh	SRC2 inh	NR5A2 inv ag	SRC1 inh	NCOA3 inh	Gli-Sufu block	VP16 Luc counter	COUP-TFII conf
Cc1ccc(CNC(=O)c2ccc(N3CCC4(CC3)CC(c3cccc(Br)c3)=NO4)c([N+](=O)[O-])c2)cc1	6	2	20	6	5	20	.	.
CC(=O)c1cc(-c2ccccc2)n(CC(=O)NCc2ccccc2Cl)c1C	-7	-6	.	.	.	.	.	.
Cc1ccc(NC(=O)C[n+]2cc(-c3ccc(C)cc3)n3c2CCC3)cc1	-2	-13	13	-12	28	7	.	.
COc1ccccc1NC(=O)Cn1c(C)cc(=O)c2cccc(OC)c21	51*	31	26	33	23	43	8	42*
Cc1ccc(C)c(C(=O)OCC(=O)Nc2cccc(S(=O)(=O)N3CCCCC3)c2)c1	43*	11	2	-2	2	.	3	30
CCc1ccc(C(=O)Nc2ccc(OC)c(S(=O)(=O)N3CCCCC3)c2)cc1	58*	30	23	10	20	-5	-2	34
Cc1ccc(CN2CCCCC(NC(=O)c3ccc(COc4ccccc4)cc3)C2=O)cc1 (stereo unspecified)	51*	18	.	.	.	.	-10	23
CCOc1ccc(-c2cc(CCCC(=O)Nc3cc(OC)ccc3OC)no2)cc1	67*	73*	17	4	15	13	38*	32
CN(C)C(=O)c1ccc(NC(=O)c2cccc(S(=O)(=O)N3CCN(Cc4ccccc4)CC3)c2)cc1	10	5	2	-15	12	7	.	.
OC[C@@H]1CN(Cc2ccc(-c3ccccc3)cc2)C[C@H](n2cnc3c(NCc4ccncc4)ncnc32)O1	59*	26	3	25	8	.	-4	39*
CC(=O)OC[C@]1(OC(C)=O)C[C@@]23CC[C@H]4[C@@](C)(CCC[C@@]4(C)C(=O)O)[C@@H]2CC[C@@H]1C3	11	2	-6	-5	4	2	.	.
c1cc2c(cc1C1=NNC(=NC3CC3)SC1)OCCO2	46*	61*	25	57	66*	77*	52*	76*
CC(C)C(Sc1nc(-c2ccccc2)cc(-c2ccccc2)c1C#N)C(=O)O (stereo unspecified)	38*	-14	6	-14	-32	-2	2	6

Source: PubChem BioAssay
